Laboratory results from PubChem BioAssay (EPA / NIEHS).
A structure can be active in one record and inactive in another. Active and inactive are the calls of the source. The calls were made as follows: active = hit-call score of the fitted dose curve at least 0.9, where 1 is the maximum; inactive = score below 0.9.

test: CCTE_Shafer_MEA_dev_per_burst_interspike_interval: CCTE's Neural Network Formation Assay for Burst Interspike Interval, Shafer Lab (AID 2284044);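 also: mean spike spacing inside bursts as AUC over recordings on days 5 7 9 12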;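 as to AC50: potency for a decrease of within-burst interspike interval below DMSO level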
Experimental: CCTE_Shafer_MEA_dev assay is conducted using Axion Biosystems 48 well microelectrode array (MEA) plates and Maestro recording system. Each well of the MEA plate contains a grid of 16 microelectrodes embedded in the culture surface. Electrically active cells, such as neurons, can be cultured over the electrodes, and electrical activity in these cells can be recorded extracellularly. The spontaneous firing of neurons is captured from each electrode on a microsecond timescale providing both temporally and spatially precise data. […] The CCTE_Shafer_MEA_dev assay uses primary cultures of rat cortical neurons. Recordings are made on days post-plating 5, 7, 9 and 12. As these cultures mature over time, neural networks develop functional activity and form cohesive networks in which electrical activity can be highly coordinated. CCTE_Shafer_MEA_dev_per_burst_interspike_interval is 1 of 19 assay components of the CCTE_Shafer_MEA_dev assay. It measures the average time interval between spikes (action potential firings) within a single-electrode burst (temporally-clustered group of spikes) during a recording in a microelectrode array (MEA) using Axion Biosystems Maestro 768 channel amplifier with the AxIS adaptive spike detector. The mean inter-spike interval within bursts is averaged across the actively bursting electrodes to report a well-mean value. To collapse across multiple recordings made on days post-plating 5, 7, 9 and 12, the trapezoidal area-under-the-curve of the component is calculated.Data from the assay component CCTE_Shafer_MEA_dev_per_burst_interspike_interval was analyzed into 1 assay endpoint. This assay endpoint, CCTE_Shafer_MEA_dev_per_burst_interspike_interval, was analyzed in the negative analysis fitting direction relative to DMSO as the negative control and baseline of activity. Using a type of functional reporter, gain or loss-of-signal activity can be used to understand electrical activity.
On the day prior to culture, each well was coated thoroughly with 150 uL of 0.05% polyethyleneimine (PEI, Sigma Cat P3143) in 50 mM HEPES (Sigma Cat H7523) at a pH of 8. The plate was incubated at 37C for one hour. PEI was rinsed out with 500 uL of sterile water three times. Plates were stored at 4C until the day of culture. This culture was plated at a seeding density of 1.5 x 10^5 cells/well on a 48-well MEA plate, prepared as described above. Cells were administered via a 25 uL media/laminin ([…]; Sigma Cat L2020-1MG) drop directly onto the microelectrode array, as adding the cells with the laminin results in better attachment than pre-coating with laminin. After 2 hours, an additional 475 uL of cortical media was added and the cells returned to the incubator. Exposure starts at day 0 of plating and is continued over twelve days of network development until the experiment is terminated. Cells are fed with fresh medium on DIV 5 and 9, following the recordings on those days. The entire volume of media in the well is exchanged and any vehicle or compound treatment is renewed. Complete details are found in OP-NHEERL/ISTD/SBB/TJS/2015-03-r0 (available on request, email shafer.tim@epa.gov). Measurement of the electrical activity is non-invasive, and recordings can be made from the same plate over multiple different days of the culture. In cortical neurons, this allows for the measurement of extracellular action potentials over the period during which networks form in the MEA plate.

Q: What does the source list for `CC1(C)C(C=C(Cl)Cl)C1C(=O)OCc1cccc(Oc2ccccc2)c1` (stereo not given)?
A: outcome: inactive; AC50: 25.5 µM (active)

Q: For `CC(C)(c1ccc(O)cc1)c1ccc(O)cc1`, which outcome is on record?
A: inactive

Q: Which outcome does the source give for `OB(O)O` here?
A: inactive

Q: Which outcome does the source give for `CCCCC(CC)CN1C(=O)C2C3C=CC(C3)C2C1=O` (stereo not given) here?
A: inactive

Q: Which outcome does the source give for `COCCO` here?
A: inactive

Q: With `S=C(S)NCCNC(=S)S.[Mn+2].[S-]C([S-])=NCCN=C([S-])[S-].[Zn+2]` as the compound, how does the outcome read?
A: inactive

Q: For `S=C([S-])NCCNC(=S)[S-].[Mn+2]`, which outcome is on record?
A: inactive

Q: For `CCN(CC)C(=O)c1cccc(C)c1`, which outcome is on record?
A: inactive

Q: For `O=C(O)c1ccccc1`, which outcome is on record?
A: inactive

Q: Which outcome does the source give for `C#CCOC(=O)[C@@H](C)Oc1ccc(Oc2ncc(Cl)cc2F)cc1` here?
A: inactive

Q: For `CSC(=O)c1cccc2nnsc12`, which outcome is on record?
A: inactive

Q: For `CCCCOCCOCCOCc1cc2c(cc1CCC)OCO2`, which outcome is on record?
A: inactive

Q: Which AC50 does the source give for `Cc1nn(C)c(Oc2ccccc2)c1C=NOCc1ccc(C(=O)OC(C)(C)C)cc1` here?
A: 0.00274 µM (active)

Q: With `CCCN(CCC)C(=O)SCC` as the compound, how does the outcome read?
A: inactive
